Source: PubChem
D2 ag-1: human D2 receptor agonism in beta-arrestin assay. P14416. DiscoveRx PathHunter D2 beta-arrestin, luminescence, 90 min; 100% = 57 uM dopamine signal. activation, % (test concentration not listed). 360,000 tested, 0.084% active. AID 624465; in the data active = activation above about 40%; inconclusive = between about 15% and that limit
Target sequence (P14416 whole entry, looked up): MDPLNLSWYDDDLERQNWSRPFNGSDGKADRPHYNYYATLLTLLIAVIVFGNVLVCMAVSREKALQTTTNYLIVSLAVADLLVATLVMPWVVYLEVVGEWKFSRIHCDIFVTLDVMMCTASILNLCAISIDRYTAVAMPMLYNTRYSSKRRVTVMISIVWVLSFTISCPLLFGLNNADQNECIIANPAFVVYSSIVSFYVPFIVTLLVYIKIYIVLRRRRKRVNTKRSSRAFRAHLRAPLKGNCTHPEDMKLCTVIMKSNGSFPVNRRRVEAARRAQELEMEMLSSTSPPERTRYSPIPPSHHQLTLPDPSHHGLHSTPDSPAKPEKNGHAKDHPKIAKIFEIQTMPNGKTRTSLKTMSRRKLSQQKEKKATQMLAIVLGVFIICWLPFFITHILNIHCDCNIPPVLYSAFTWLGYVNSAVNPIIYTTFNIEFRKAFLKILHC
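DiscoveRx PathHunter D2 beta-arrestin cells (2,100/well) attached overnight, then compound-stimulated 90 min at 37 C in HBSS/10 mM HEPES/0.1% Tween-20 buffer; beta-galactosidase complementation read by luminescence after 1 h at ambient temperature. Dopamine 57 uM final (EC100) as control.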
D2 ag-2: agonists of human D2 dopamine receptor. activation, % at 2 µM. AID 485358. P14416. HEK293 T-REx D2 cells, calcium flux agonist mode. 340,000 tested, 0.53% active;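 active = activation over 3 SD above normal in the single-dose calcium agonist read, cut at about 30% in these data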; note: 0% is about no effect
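Tetracycline-induced HEK293 T-REx cells with force-coupled D2 receptor, plated overnight at 30 C, loaded with no-wash calcium dye. After a 10 s baseline, compound was pin-added and calcium flux read kinetically for 180 s; calcium rises flagged agonists.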
D2 antag: antagonizes the human D2 dopamine receptor; P14416; HEK293 TREx D2 cells, calcium flux, dopamine EC80; 340,000 tested, 2% active; inhibition, % at 10 µM; AID 485344; in the data active = inhibition above about 30%; inactive = below that, where a call was filed; note: 0% is about no effect
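In this primary screen, negative modulation is detected by tracking calcium flux after an EC80 dopamine challenge in inducible HEK293 T-REx D2 cells preexposed to test compound for 180 s.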
Apoferritin bind: binds horse apoferritin like a general anesthetic; apoferritin/1-aminoanthracene competitive binding, fluorescence; Potency, µM (top dose mostly 77.5 µM), without a hit: at the highest dose activity change, negative = displacement, most hits filed as inhibitors; 350,000 tested, 0.074% active; P02791; active = well fitted inhibition curve with a large enough effect; inconclusive = small, poorly fitted or top-dose-only effect; inactive = no such curve, though single readings can be large or run the other way; note: potency is the fitted concentration of half-maximal effect; % is set by controls: 0 for no effect and ±100 for the full control effect; nearly all actives have a fitted effect of over 20% in size
Target sequence (P02791 2-175 limits assumed): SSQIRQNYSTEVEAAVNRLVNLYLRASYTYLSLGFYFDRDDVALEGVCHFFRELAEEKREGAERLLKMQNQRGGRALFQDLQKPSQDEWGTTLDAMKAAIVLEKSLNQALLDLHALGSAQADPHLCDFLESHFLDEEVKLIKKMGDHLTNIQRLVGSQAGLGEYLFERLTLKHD
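Apoferritin-based anesthetic binding model; compound displacement of fluorescent 1-AMA measured as endpoint fluorescence after 10 minutes at room temperature, scaled to free-ligand and complex controls.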
D2 PAM-1: potentiates the human D2 dopamine receptor allosterically; potentiation, % (concentration not given with the values); DiscoveRx D2 beta-arrestin cells, luminescence, 90 min; 100% = 57 uM dopamine signal; 360,000 tested, 0.23% active; P14416; in the data active = potentiation above about 50%; inconclusive = mostly about 30% to 49%
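D2 cells co-treated with compound plus 50 nM dopamine (EC20) for 90 min at 37 deg C to detect potentiation. Beta-arrestin recruitment was read as enzyme-fragment luminescence after 1 h at ambient temperature. Full response was set by 57 uM dopamine.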
D2 PAM-2: positively modulates the human D2 dopamine receptor allosterically | P14416 | HEK293 T-REx D2, calcium flux, EC20 dopamine potentiation | potentiation, % at 10 µM | 340,000 tested, 0.34% active | AID 485347;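 active = potentiation over 3 SD above the plate norm, cut at about 30% in these data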; note: 0% is about no effect
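Using a no-wash calcium dye in inducible, force-coupled HEK293 Trex cells expressing D2, we tracked fluorescence each second for 180 s after compound, then for 180 s after EC20 dopamine to detect augmented signalling.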
Numbers without * were called inactive; ? = inconclusive; / = not tested or not shown. Only some compounds are listed: those with a hit (about 2.5% of all), similar ones and a draw of the others.

SMILES | D2 ag-1 | D2 ag-2 | D2 antag | Apoferritin bind | D2 PAM-1 | D2 PAM-2
O=C(CSc1nnc(CNC(=O)c2cccs2)o1)c1ccc(Cl)cc1 | -1 | 1 | -18 | ? | -17 | 13
Cc1c(C(=O)N2CCCC2)oc2c1-c1nn(CC(=O)NCCCOC(C)C)cc1CC2 | ? | 0 | 35* | -5% | -15 | 2
CC(=O)c1cccc(Nc2ccc3cc(S(=O)(=O)N4CCCC4)ccc3n2)c1 | / | 0 | / | -10% | / | /
COCCn1c(SCC#N)nnc1-c1ccc(OC)cc1 | 2 | -1 | 55* | 2% | -5 | -20
CC1CCN(CCCCOc2ccccc2[N+](=O)[O-])CC1 | 0 | 1 | 80* | -12% | -28 | -26
COc1ccc(CC(=O)NNC(=O)c2ccc(NC(C)=O)cc2)cc1 | -4 | 1 | 6 | -3% | 2 | 10
C=CCn1c(SCC(=O)Nc2ccccc2)nnc1-c1cccc(S(=O)(=O)N2CCOCC2)c1 | -4 | 1 | -6 | -17% | -11 | -5
Cc1ccc(NC(=O)CS(=O)CC(=O)N(CC(=O)NC2CCCC2)c2cc(C)ccc2C)cc1 (stereo unspecified) | -2 | / | / | -8% | -17 | -9
CCC1CCCCN1CCCNC(=O)CSc1nc2nc(C)c(Cc3ccccc3Cl)c(C)n2n1 (stereo unspecified) | -5 | 0 | -6 | 0% | -17 | 31*
CCN1CCN(CCCN(Cc2ccco2)C(=S)Nc2cc(Cl)ccc2C)CC1 | -9 | -2 | 42* | -9% | -14 | -19
Cc1cc(C)cc(NC(=O)CCc2c(C)nc3c4cccnc4nn3c2C)c1 | / | -1 | / | 1% | / | -3
C=CCSc1nnc2c(n1)OC(c1cccnc1)Nc1ccccc1-2 (stereo unspecified) | 2 | 0 | -3 | -14% | 53* | -5
CCOc1ccc(NC(=O)CSc2nnc(C3CC3)n2C)cc1S(=O)(=O)N1CCCCC1 | 0 | 0 | 44* | / | 3 | -6
CN(CC(=O)O/N=C(\N)c1ccc([N+](=O)[O-])cc1)S(=O)(=O)c1ccccc1 | 4 | 0 | -15 | -23% | 13 | 3
O=C(CCN1CCN(CC(=O)Nc2ccccc2F)CC1)Nc1ccccc1F | -3 | 0 | 6 | -10% | -33 | 2
COC(=O)c1sccc1NC(=S)N1CCCCC1 | -2 | 0 | -2 | 40µM* | 10 | 22
CCOc1ccc(C(=O)NCc2ccncc2)cc1OCC | -1 | 1 | 34* | -9% | -41 | -24
Nc1cc([N+](=O)[O-])ccc1Nc1ccccc1 | -8 | 0 | 2 | 16µM* | -7 | 16
COC(=O)COc1cccc2c(=O)n(CC(=O)N3CCCc4ccccc43)ccc12 | -5 | 0 | 31* | -8% | -5 | 7
Cc1c(NS(=O)(=O)c2ccc(NC(=O)CCC(=O)O)cc2)c(=O)n(-c2ccccc2)n1C | 8 | 1 | 30* | -2% | -7 | -4
CCC(C)(C)n1nnnc1C(c1ccc(C)cc1)N1CCC(C)CC1 (stereo unspecified) | -3 | 0 | -51 | -12% | 3 | 5
O=C(O)c1ccccc1NS(=O)(=O)c1ccc2ccccc2c1 | -2 | -2 | 2 | 7% | 13 | 32*
COc1ccccc1NC(=O)Cn1c(=O)n(C)c(=O)c2sc3c(c21)COC(C)(C)C3 | 4 | 0 | 32* | 5% | -9 | -5
O=C(Nc1ccc(Cl)cc1)c1ccc2ncsc2c1 | ? | 0 | 40* | 8% | -5 | -20
CCOC(=O)C1(CCOc2ccccc2)CCN(Cc2ccc(-n3cccn3)cc2)CC1 | -4 | 0 | 35* | -5% | -1 | -21
SMILES | D2 ag-1 | D2 ag-2 | D2 antag | Apoferritin bind | D2 PAM-1 | D2 PAM-2
C=Cc1ccc(Cn2c(C)c(C(=O)NCc3ccc(C#N)cc3)sc2=O)cc1 | 5 | / | / | / | 1 | /
COc1cc(/C=N/NC(=O)CCC(=O)Nc2ccc(Br)cc2)ccc1O | 1 | 0 | 32* | -11% | -10 | -11
CCOc1cccc(C(=O)N(Cc2ccc(F)cc2)C2CCS(=O)(=O)C2)c1 (stereo unspecified) | 1 | 0 | -3 | -9% | 7 | 10
CC(C)CNc1ncnc2c1sc1nc(N3CCOCC3)c3c(c12)CC(C)(C)OC3 | -3 | 0 | 33* | -7% | 2 | 4
c1ccc(C2OCC3(CO2)COC(c2ccccc2)OC3)cc1 (stereo unspecified) | 0 | 0 | 7 | -7% | -1 | 11
COc1ccccc1C(=O)NCC(C)(C)CN=C1NS(=O)(=O)c2ccccc21 | 0 | -1 | -21 | -5% | 1 | -3
CCN(CC)S(=O)(=O)c1cccc(C(=O)Nc2nc3cc4c(cc3s2)OCCO4)c1 | -3 | 0 | 1 | 54% | -10 | 5
O=C(NC1CCN(Cc2ccccc2)CC1)c1cn(-c2ccccc2)nc1-c1cccnc1 | -3 | 0 | 75* | / | -28 | 0
CCS(=O)(=O)c1ccc2oc(=O)c(/C=C(\O)c3ccc(Cl)cc3)nc2c1 | -4 | 1 | 13 | -11% | -18 | -3
O=C(O)Cn1nc(-c2ccc(F)cc2)oc1=O | 1 | 0 | -11 | -1% | -5 | 3
O=C(OCn1nnc2ccccc2c1=O)c1ccco1 | 0 | 0 | -12 | 1% | -7 | -6
CCc1cc(C(=O)OC)c(NC(=O)CC2SC(=NC)N(C)C2=O)s1 (stereo unspecified) | 2 | 0 | 63* | 1% | 4 | -6
CS(=O)(=O)N1CCN(c2ccc(NC(=S)NC(=O)c3cccs3)cc2)CC1 | -1 | 0 | -4 | -14% | -9 | 17
CC(C)c1ccccc1OCCCN1CCCC1 | 5 | 0 | 65* | -11% | -7 | -14
Cc1nn(CC(=O)NCCCc2ccccc2)c(=O)c2cc3occc3n12 | 3 | 0 | 32* | -23% | -7 | -12
COc1ccc(-c2noc(CCC(=O)NCCCN3CCN(c4ccc(F)cc4)CC3)n2)cc1 | -2 | 1 | 95* | -8% | -4 | -20
Cc1ccc(CN2CCC(NC(=O)c3ccccc3)CC2)cc1 | -1 | 0 | 90* | 1% | -22 | -24
O=C(COc1cc2oc(=O)c3c(c2cc1Cl)CCC3)Nc1ccc(CN2CCOCC2)cc1 | 2 | 0 | -6 | 0% | -1 | 30*
CCN(CC)C(=O)c1cc2cc(Br)ccc2oc1=O | 0 | 0 | 3 | -8% | -1 | -4
O=C(CN1CCN(c2ccccn2)CC1)Nc1ccc(OC(F)(F)F)cc1 | 9 | 16 | -24 | -4% | 1 | -11
Cc1ccc(S(=O)(=O)N(C)c2ccc(C(=O)NCc3ccccn3)cc2)cc1 | 2 | 0 | 57* | -8% | -7 | -12
CC(=O)c1cccc(NC(=O)COC(=O)c2ccc3c(c2)OCCO3)c1 | -1 | 0 | 39* | 3% | -15 | -10
